The values that follow come from PubChem BioAssay AID493169 (National Center for Advancing Translational Sciences (NCATS), 2011).

Results filed as inconclusive are left out. Values without a mark were called inactive. Activity calls are given as the source filed them. Calls come from the whole dose curve; as a rule, active = well fitted inhibition curve with a large enough effect; inconclusive = small, poorly fitted or top-dose-only effect; inactive = flat fitted curve, though single readings scatter.
% is set by controls: 0 for no effect and ±100 for the full control effect; potency is the fitted concentration of half-maximal effect.

The assay is described as follows: CHOP2 Reporter Counterscreen Assay for Inhibitors of Ubiquitin-specific Protease USP2a.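 Note: activated enterokinase alone at 50 pM in a cell-free format rather than USP2a or CHOP2; nearly all actives have a fitted effect of over 55% in size.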 The conditions noted are these: purified enterokinase, fluorogenic substrate, 485/531 nm; series mostly up to 38.3 µM; activity change, negative = inhibition: at the top concentration. A digest of the protocol: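 Cell-free counterscreen with pre-activated enterokinase alone (50 pM final) in 20mM Tris-HCl pH 8.0, 2mM CaCl2, 2mM beta-mercaptoethanol, 0.05% CHAPS; compound preincubation 30 min RT, reporter substrate 25nM final, fluorescence read after 10 min (Ex 485/Em 531).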
As to `COCc1cc(C)nc(SCC[N+](C)(C)CC(=O)Nc2cccc(C(F)(F)F)c2)c1C#N`, the “activity change, negative = inhibition” value was -16.9%.

Turning to `CC(C)(C)C(=O)Nc1c2c(nc3c1CCC3)CCCC2`, the “activity change, negative = inhibition” value was -1.85%.

With `CC(C)(C)[C@H]1COC(=O)[C@@H](Cc2ccc(F)cc2)C/C=C\C[C@@H](CC(=O)N[C@H](CO)Cc2ccccc2)C(=O)N1`, the “activity change, negative = inhibition” value was -3.42%.

Regarding `Cc1csc(NC(=O)CCn2c(=O)sc3ccccc32)n1`, the “activity change, negative = inhibition” value is 2.39%.

Regarding `COc1ccccc1C(=O)N1CCN=C1SC`, the “activity change, negative = inhibition” value was 5.64%.

As to `COc1ccccc1-n1c(SCC(=O)Nc2ccc(C)cc2)nc(O)cc1=O`, the “activity change, negative = inhibition” value is -9.74%.

For `CCOC(=O)c1c(NC(C)=O)sc2c1CCCNC2=O`, the “activity change, negative = inhibition” value was 0.0158%.

Turning to `Cc1ccccc1[C@@H]1C(C#N)=C(N)S[C@H]1C(=O)c1ccccc1`, the “activity change, negative = inhibition” value is -0.33%.

Regarding `O=C(c1ccc([N+](=O)[O-])cc1)N(Cc1ccc(Cl)cc1)N1C(=O)CCCC1=O`, the “activity change, negative = inhibition” value is 1.6%.

As to `CCCn1c(C)cc(C)c(C#N)c1=O`, the “activity change, negative = inhibition” value was 0.326%.

As for `Cc1ccc(C(=O)COC(=O)CNC(=O)CN2C(=O)c3ccccc3C2=O)cc1`, the “activity change, negative = inhibition” value is 4.51%.

On to `CCOc1ccc(Cn2c(=O)sc3ccccc32)cc1OC`, for which the “activity change, negative = inhibition” value was 2.91%.

For `CCC(C)(C)n1nnnc1C(c1ccc(C)cc1)N1CCCC1` (stereo not given), the “activity change, negative = inhibition” value is 0.491%.

In the case of `Cc1cc(C)cc(NC(=O)CSc2nc3c(c(=O)[nH]2)CN(Cc2ccc(F)cc2)CC3)c1`, the “activity change, negative = inhibition” value was -11.1%.

For `Cc1cc(C)c2c(N=CN(C)C)c(C(=O)N3CCN(c4ncccn4)CC3)sc2n1`, the “activity change, negative = inhibition” value was 3.03%.

As for `O=C(COc1ccccc1)N1CCN(C(=O)Cc2ccccc2)CC1`, the “activity change, negative = inhibition” value was 1.53%.

As for `O=c1oc2ccccc2n1Cn1c(=O)oc2ccccc21`, the “activity change, negative = inhibition” value was -0.0721%.

For the compound `COc1ccc(Cl)cc1C(=O)Nc1cccc(-c2ccc3nncn3n2)c1`, the Potency was 10 µM (active).

As to `Cc1noc(NS(=O)(=O)c2ccc(N/C=C\C(=O)c3cccc4ccccc34)cc2)c1C`, the “activity change, negative = inhibition” value was -4.93%.

Turning to `Cc1ccc(C(=O)Oc2coc(CSc3nnc(NC(=O)c4cccs4)s3)cc2=O)cc1`, the Potency is 3.16 µM (active).

As to `O=C(O)/C=C/c1ccc(S(=O)(=O)Nc2ccccc2C(=O)Nc2ccc(F)cc2)cc1`, the “activity change, negative = inhibition” value is -6.94%.

Consider `O=C(NCCN1C(=O)CSC1=O)C1CC(=O)N(c2ccccc2)C1` (stereo not given), for which the “activity change, negative = inhibition” value was 4.98%.

As to `O=C(Nc1ccccc1)c1cc(Cl)nc2ccccc12`, the “activity change, negative = inhibition” value is 2.73%.

`CCCCn1c(SCC(=O)N2CCC(C)CC2)nc2cc(S(N)(=O)=O)ccc21`: the “activity change, negative = inhibition” value was -3.32%.

Take `CC(C)Cn1c(SCC(N)=O)nnc1-c1cccc(S(=O)(=O)N2CCOCC2)c1`: the “activity change, negative = inhibition” value is 1.51%.

`O=C1c2ccccc2C(=O)N1CCC1=CCCCC1`: the “activity change, negative = inhibition” value is -0.258%.

Take `Cc1ccc(C(=O)NCc2ccc3c(c2)OCO3)cc1N1CCCC1=O`: the “activity change, negative = inhibition” value was 2.1%.

As for `O=C(c1ccco1)N1CCN(C(c2cccs2)c2sc3ncnn3c2O)CC1` (stereo not given), the “activity change, negative = inhibition” value was 1.66%.

For the compound `COc1ccc(S(=O)(=O)N2CCCCC2)cc1NC(=O)Cc1c[nH]c2ccccc12`, the “activity change, negative = inhibition” value is -6.03%.

Turning to `O=C(Cc1cc(=O)[nH]c(=O)[nH]1)NCC1CCCO1` (stereo not given), the “activity change, negative = inhibition” value is 0.989%.

With `COc1ccc(CNS(=O)(=O)c2ccc(S(=O)(=O)N3CCCCC3)cc2)cc1`, the “activity change, negative = inhibition” value was 5.66%.

Regarding `COc1ccc(-n2c(=S)[nH]c3cc(C(=O)NCc4ccc(F)cc4)ccc3c2=O)c(OC)c1`, the “activity change, negative = inhibition” value was -1.81%.

`O=C(COC(=O)c1ccc(F)c(S(=O)(=O)N2CCOCC2)c1)c1ccccc1`: the “activity change, negative = inhibition” value is 0.0433%.

`CCCCCCCCCCOC(=O)Cn1c(COc2ccccc2C)[n+](C)c2ccccc21`: the Potency is 5.62 µM (active).

Take `COC(=O)CCC(=O)Nc1sc2c(c1C#N)CCCC2`: the “activity change, negative = inhibition” value was -2.49%.

For the compound `Cc1ccc(NC(=O)c2cc3c(=O)oc4ccccc4c3s2)nc1`, the “activity change, negative = inhibition” value is 7.35%.

For the compound `Cc1ccc(NC(=O)c2onc(C)c2Cl)cc1`, the “activity change, negative = inhibition” value was -0.102%.

Turning to `COCc1c(C(=O)OCC(=O)c2c(N)n(CC(C)C)c(=O)n(C)c2=O)oc2ccccc12`, the “activity change, negative = inhibition” value is -2.9%.

In the case of `Nc1nc(NCCO)nc(NCC2CCCO2)c1[N+](=O)[O-]` (stereo not given), the “activity change, negative = inhibition” value is 2.32%.

Turning to `NS(=O)(=O)c1ccc(N=Nc2c(O)c(C(=O)O)cc3ccccc23)cc1`, the Potency was 11.2 µM (active).
